From PubChem
Most compounds without a hit are left out; they make up all but 4.1% or so of the library.
Peg3 prom inh: Peg3 promoter-driven luciferase inhibitors, primary screen, cell-based, HeLa, luciferase luminescence; HeLa PEG-Prom luciferase reporter, overnight; 360,000 tested, 1.7% active; inhibition, % at 20 µM;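 active = inhibition of at least 50% at 20 µM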
TWEAK Fn14 block: inhibitors of TWEAK-Fn14 signaling, primary screen, luciferase reporter cells, uHTS. inhibition, % at 10 µM. 360,000 tested, 2% active. TWEAK-stimulated Fn14 reporter cells, luciferase luminescence, 8 h. AID 1159606, 2016; in the data active = inhibition above about 50%
EBV LMP1 NFkB: EBV LMP1-driven NF-kappaB luciferase reporter inhibitors, primary screen, cell-based, luminescence, single point. LMP1-induced NF-kappaB luciferase reporter cells. inhibition, % at 12.5 µM. 350,000 tested, 0.69% active; in the data active = inhibition above about 41%; inconclusive = no clear call, values can overlap the other calls;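 note: 0% = neutral control wells and 100% = reference inhibitor control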
Shn3 3UTR inh: reduction of Shn3 3'UTR firefly luciferase signal, primary screen, Schnurri-3 inhibitor project, cell-based, Clone20 osteoblasts, set 2; Clone20 osteoblast Shn3 3'UTR firefly luciferase, 24 h; 360,000 tested, 0.52% active; inhibition, % at 12.5 µM;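 active = mean inhibition of at least 75% with every replicate also reaching 75%; inconclusive = mean inhibition at least 75% but some replicate below; inactive = mean inhibition below 75%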;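 note: 0% = median of neutral control wells and 100% = pilot-screen positive control compound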
MITF TRPM1 inh: inhibitors of MITF-dependent TRPM1 promoter reporter, primary screen, cell-based, SK-MEL-5, single point, luciferase. inhibition, % at 12.5 µM. AID 488899, 2010. SK-MEL-5 TRPM1 promoter luciferase, 24 h. 330,000 tested, 0.83% active;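 active = mean inhibition across replicates of 60% or more, whatever share of single replicates reaches that level; inconclusive = some that reach 60%, reason not given; inactive = mean inhibition across replicates below 60%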
TROY NFkB inh: inhibitors of TROY-driven NF-kB signaling, primary screen, Q293 LMP1-TROYcd cells, NF-kB luciferase, uHTS | inhibition, % at 10 µM | Q293 LMP1-TROYcd NF-kB luciferase reporter, 4 h | 360,000 tested, 0.98% active | AID 1347056, 2019;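 active = compounds whose plate-normalised and pattern-corrected inhibition of the luciferase reporter signal at the single screening dose is 50% or more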
An asterisk follows results filed as active; ? = inconclusive.

SMILES	Peg3 prom inh	TWEAK Fn14 block	EBV LMP1 NFkB	Shn3 3UTR inh	MITF TRPM1 inh	TROY NFkB inh
COc1ccc(NC(=O)N2CCCC(c3nc(-c4ccc(C(C)C)cc4)no3)C2)cc1 (stereo not drawn)	-60	59*	-25	27	16	69*
O=C(N/N=C/c1coc2ccccc2c1=O)c1ccccc1Br	-2	58*	3	5	-13	21
COc1ccc(CCNC(=O)c2cc3cc(F)ccc3nc2C)cc1OC	16	51*	10	6	8	15
Cc1ccccc1NC(=O)Cc1nc(COC(=O)c2ccc(S(C)(=O)=O)c([N+](=O)[O-])c2)cs1	101*	69*	-4	?	73*	46
CN=C1SC(CC(=O)Nc2ccc(F)cc2F)C(=O)N1/N=C/c1ccc(OC(F)F)c(OC)c1 (stereo not drawn)	22	4	20	83*	9	5
COCCN(C(=O)COC(=O)/C=C/c1ccc(Cl)c(Cl)c1)c1c(N)n(Cc2ccccc2)c(=O)[nH]c1=O	5	6	11	12	12	4
CC(C)N(Cc1ccccc1)C(=O)COC(=O)c1cnc(Cl)c(Cl)c1	83*	-10	6	4	47	5
CCOC(=O)C1CCN(C(=O)c2ccc3c(c2)NC(=O)/C(=C\c2cccc(C)c2)S3)CC1	-1	-12	5	37	-3	50
S=C(NCc1ccccc1)Nc1ccncc1	0	17	6	68	9	28
CCC(=O)n1nc(-c2ccc(Cl)cc2)nc1SC	-176	77*	-9	-26	-59	-31
COC(=O)C(Cc1ccc(O)cc1)NC(=O)CCc1nc2ccccc2s1 (stereo not drawn)	17	-6	-1	-8	-1	-2
CC1=C(C(=O)Nc2ccccc2)C(c2ccc(C)cc2)N=C(Nc2nc3ccccc3o2)N1 (stereo not drawn)	77*	-58	-16	68	22	8
Cc1cc(NC(=O)CCS(=O)(=O)c2nc(-c3ccccc3)cc(C(F)(F)F)n2)no1	106*	54*	-26	65	85*	56*
CN(C(=O)COC(=O)c1nc(Cl)c(Cl)c(Cl)c1Cl)C1CCS(=O)(=O)C1 (stereo not drawn)	107*	94*	-137	65	94*	57*
O=C(Nc1nc(-c2ccccc2)cs1)C1CCCN(S(=O)(=O)c2cccc([N+](=O)[O-])c2)C1 (stereo not drawn)	9	22	-12	27	19	2
Cn1c(/N=C/c2ccc3c(c2)OCO3)nc2ccccc21	4	6	-4	2	0	-13
COc1cc(CNCCN2CCOCC2)ccc1OCc1ccc(Cl)cc1	-28	5	-7	-3	-24	-60
CC(=O)c1ccc(-n2nnnc2SCC(=O)N2CCc3ccccc3C2)cc1	8	11	49*	8	0	24
CCOC(=O)C1(CCc2ccccc2)CCN(C(=O)Cc2nonc2C)CC1	-143	-46	-12	-8	-26	-61
CC1=C/C(=N\Nc2ccccc2[N+](=O)[O-])CC(C)(C)C1	-15	12	-3	-22	7	58*
CCOC(=O)c1c(C2CC2)csc1NC(=O)COC(=O)c1cnc(Cl)c(Cl)c1	102*	-17	2	-17	9	2
Cc1ccc(C(=O)N/N=C\c2ccc(OC(=O)c3cccc(F)c3)cc2)cn1	-29	-28	-3	-1	11	-38
COc1cc(C(=O)Nc2cc(C(F)(F)F)ccc2N2CCOCC2)ccc1OCC(=O)N1CCOCC1	12	-16	3	23	-8	1
CC(C)C[C@H]1CNC(=S)N1CC1CCN(CCCC2CCCC2)CC1	-16	-10	8	-6	-3	4
CCOC(=O)c1cc(-c2ccccc2)sc1NC(=O)COC(=O)c1cccc(S(N)(=O)=O)c1	87*	-21	-7	3	-15	1
O=C1CCC(C(=O)OCC(=O)N2N=C3/C(=C\c4ccccc4)CCCC3C2c2ccccc2)N1 (stereo not drawn)	6	14	3	40	7	1
N#Cc1ccccc1S(=O)(=O)N1CCN(CC(=O)NC(=O)NC2CCCCC2)CC1	8	6	-18	2	5	-5
